An excerpt weighted towards active compounds, which were near 8% of everything screened.
HT1080NT lethal: kills 2HG-producing HT-1080-NT fibrosarcoma cells. Potency, µM (top dose mostly 46.1 µM), for inactives: top-dose activity, negative = less viability, usual class: cytotoxic. 360,000 compounds, 1.6% hits. HT-1080-NT fibrosarcoma viability, CellTiter-Glo ATP luminescence, 48 h. AID 686970;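 also: NT is the 2HG producing partner of a matched IDH1 knockdown line; 0% = DMSO-treated cells and -100% = media-only wells without cells; nearly all actives have a fitted effect of over 55% in size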
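HT-1080-NT fibrosarcoma cells (2HG-overproducing), 750 cells/well in RPMI with 5% FBS, dosed after 2 h and incubated 48 h at 37C. CellTiter-Glo luminescence normalized to DMSO and no-cell wells; concentration-response curves fitted and classed.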
SW480 rereplic: inducers of DNA re-replication in SW480 colon cancer cells | SW480 DNA re-replication, Hoechst DNA content imaging, 48 h | Potency, µM (doses to about 46.1 µM), without a hit: at the top dose re-replication activation, actives largely listed as activators | 340,000 compounds, 1.8% hits; also: % of control where 0% means no effect; nearly all actives have a fitted effect of over 55% in size
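Treated cells incubate 48 hr (37 C, 5% CO2), are stained 40 min with Hoechst, and nuclear fluorescence is enumerated; a rise in nuclei with high DNA signal marks re-replication.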
MCF10A rereplic: DNA re-replication induction in MCF 10a cells; MCF 10A DNA re-replication, Hoechst nuclear intensity, 48 h; Potency, µM (titrated, usually from 46.1 µM), without a hit: top-dose activity, positive = re-replication, most hits filed as activators; 350,000 compounds, 2.9% hits; AID 624296; also: % of control where 0% means no effect; nearly all actives have a fitted effect of over 50% in size
KB-3-1 cytotox: KB-3-1 parental cell cytotoxicity | 400,000 compounds, 1.4% hits | AID 1347075 | KB-3-1 viability, CellTiter-Glo ATP luminescence, 72 h | Potency, µM (highest dose often 46.1 µM), actives largely listed as cytotoxic; also: % is scaled to controls: 0 for no effect and ±100 for the full control effect; nearly all actives have a fitted effect of over 60% in size
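Parental KB-3-1 viability, qHTS format: 72 h compound exposure, 37 °C; CellTiter-Glo; media-only wells and DMSO plates as controls; concentration-effect fits on corrected data.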
KB-V1 cytotox: kills drug-selected multidrug resistant KB-V1 cells; KB-V1 MDR cells viability, CellTiter-Glo, 72 h; 400,000 compounds, 3.4% hits; Potency, µM (titrated, usually from 46.1 µM), usual class: cytotoxic; also: % is scaled to controls: 0 for no effect and ±100 for the full control effect; nearly all actives have a fitted effect of over 60% in size
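Potencies derive from concentration-effect curves fitted to normalized luminescence (CellTiter-Glo) of KB-V1 cells treated for 72 h at 37 degrees C in phenol-red-free DMEM containing 10% FBS.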
HT1080 IDH1KD tx: kills HT-1080 cells with IDH1 knockdown; HT-1080 IDH1 knockdown viability, ATP luminescence, 48 h; Potency, µM (titrated, usually from 46.1 µM), for inactives: at the highest dose activity, negative = toxicity, hits mostly cytotoxic; 360,000 compounds, 2% hits;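 also: 0% = DMSO wells and -100% = cell-free medium wells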
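Assay cells: HT-1080 with IDH1 knockdown, 750 per well, RPMI/5% FBS. Exposure: 48 h at 37 °C following 2 h pre-incubation. Read: CellTiter-Glo luminescence; fitted concentration-response, curve class assigned.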
Active calls of the source: *; i = inactive; ? = inconclusive; . = no result given; ! = not confirmed by another sample; [ ] = dose if it differs, or a comment. Calls follow the shape of the dose curve; as a rule, active = well fitted curve in the direction sought with a large enough effect; inconclusive = small, poorly fitted or top-dose-only effect, or another doubt; inactive = no such curve, though single readings can be large; an effect the other way counts as inactive or inconclusive. Potency is read from the fitted curve at half-maximal effect.

SMILES | HT1080NT lethal | SW480 rereplic | MCF10A rereplic | KB-3-1 cytotox | KB-V1 cytotox | HT1080 IDH1KD tx
CCN(CC)S(=O)(=O)c1ccc(S(=O)(=O)N2CCCC2)cc1 | 1% | -2% | -1% | i | i | -4%
Cn1c(=O)c(C(=O)COC(=O)c2cc(-c3ccco3)nc3ccccc23)c(N)n(Cc2ccccc2)c1=O | . | ? | 23µM* | . | . | .
O=c1[nH]c(=O)n(CCCc2ccccc2)cc1-c1ccccc1 | 8% | 0% | 3% | i | 13µM* | 24%
O=C(NCCc1ccccc1)C(=O)NCC(c1cccs1)S(=O)(=O)c1cccs1 (stereo not drawn) | . | . | . | i | i | .
O=C1/C(=C\c2cccs2)CCC/C1=C/c1cccs1 | . | 11% | 4% | . | . | .
COc1ccccc1[C@@H]1C(c2ccccc2)=NN(c2ccccc2)[C@H]1C(=O)N1CCOC1=O | -6% | ? | ? | i | i | -4%
Cn1nnnc1SCCNCc1ccccc1OCc1ccc(Cl)cc1 | ? | -4% | 27% | i | i | ?
CCOC(=O)c1ccc(-n2ccnc2)c(NC(=O)c2ccc(Cl)cc2)c1 | 2% | -70% | 4% | i | 15µM* | 1%
Cc1ccc(S(=O)(=O)c2cn(C)c3cc(N4CCCCCC4)c(F)cc3c2=O)cc1 | . | . | . | i | i | .
CN(C)CCNC(=O)c1ccc2c(=O)n(Cc3ccc(Cl)cc3)c(=S)[nH]c2c1 | 23µM* | 23µM* | ? | i | i | ?
CCOc1cccc(/C=N/NC(=O)C2CCCC2)c1O | -18% | 5.8µM* | 9% | i | i | ?
Cc1ccc(C)c(NC(=O)c2ccccc2NS(=O)(=O)c2cc([N+](=O)[O-])ccc2C)c1 | 10µM* | -14% | 14% | 21µM* | i | 13µM*
COc1ccc2c(CNCc3ccco3)c(C(=O)O)n(Cc3ccc(F)cc3Cl)c2c1 | . | . | . | i | i | .
N#Cc1ccc2c(c1)nnn2-c1ccccc1 | 9% | 3% | -2% | i | 9.2µM* | 7%
O=C(NC(=S)Nc1ccccc1)c1ccc(Br)o1 | 13% | 12% | 5% | i | i | 0%
COc1cc2c(cc1OC)CN(S(=O)(=O)c1ccc3c(c1)OCCO3)CC2 | 0% | -4% | 1% | ? | 5.2µM* | -5%
COc1ccc(NS(=O)(=O)c2ccc(N3CCOCC3)c(NC(=O)C(C)C)c2)cc1 | -11% | 0% | 9% | ? | 18µM* | -9%
O=C(N/N=C\c1ccc(Cl)s1)C1COc2ccccc2O1 (stereo not drawn) | ? | 16µM* | ? | ? | ? | ?
CC(C)N1CCN(c2cccc(Nc3nn4c(=O)c5ccccc5nc4s3)c2)CC1 | . | . | . | i | i | .
CCN(CC(=O)Nc1ccccc1C(F)(F)F)C(=O)c1oc2c(Cl)cccc2c1C | -6% | 5% | 30% | i | 18µM* | -9%
Cc1cc(CCNC=O)c(C)c2c1sc1ccccc12 | -6% | 3% | ? | 16µM* | 16µM* | -10%
CCCCNC(=O)c1nn(-c2ccc(C)cc2)c(=O)n(C)c1=O | . | . | . | i | i | .
Nn1cc(-c2ccccc2)nc1SCC(=O)NCC(F)(F)F | -1% | -19% | 8% | i | i | 3%
COc1ccccc1C(=O)NCCn1cc(SCC(=O)Nc2ccccc2F)c2ccccc21 | . | . | . | i | ? | .
N#CNC(=Nc1cccc(F)c1)SCc1ccccc1F | -7% | 3% | 4.6µM* | i | ? | -9%
SMILES | HT1080NT lethal | SW480 rereplic | MCF10A rereplic | KB-3-1 cytotox | KB-V1 cytotox | HT1080 IDH1KD tx
N#C/C(=C/c1ccc([N+](=O)[O-])cc1)C(=O)Nc1ccccc1O | -2% | 18% | 16% | i | ? | 1%
COc1ccc(N2CCN(C3(c4ccccc4)C(=O)c4ccccc4C3=O)CC2)cc1 | . | . | . | i | i | .
CCN(CC)C(=O)Nc1ccc(OC[C@H](O)CNC(C)(C)C)c(C(C)=O)c1 | . | -1% | 1% | . | . | .
C/C(=N\NC(=O)c1cccc(N/N=C(\C)c2cc(O)ccc2O)c1)c1cc(O)ccc1O | 23µM* | ? | 0% | ? | ? | 18µM*
Cc1ccc(SCc2nc(-c3ccccc3)no2)cc1 | 15% | -4% | 9% | i | i | 9%[9.24 µM]
CCCCN(C(=O)CSc1nc2ccccc2n1CC)C1CCS(=O)(=O)C1 (stereo not drawn) | 8% | -2% | -3% | i | 5.8µM* | 4%
CC1Cc2ccccc2N1C(=O)c1ccc(N2CCCCC2)c([N+](=O)[O-])c1 (stereo not drawn) | 6% | 22% | 12% | i | 13µM* | 3%
COc1ccc(C(=O)c2cc([N+](=O)[O-])ccc2N2CCCC2)cc1 | 3.3µM* | 18µM* | 1.5µM* | ? | ? | 3.3µM*
CC1=CC(C)(C)NC(=S)N1c1ccc(C)c(C)c1 | 2% | -21% | 3% | ? | i | -4%
CCc1nnc(NC(=O)CSc2nnc(-c3ccccc3OC)n2-c2ccc(C)cc2)s1 | -16% | 3%[9.22 µM] | -7% | i | i | -18%
O=[N+]([O-])c1ccc(NNC(=S)Nc2ccccc2)cc1 | 20µM* | -4%[9.22 µM] | 29% | ? | ? | ?
O=C1Nc2ccccc2/C1=C\C(=O)c1ccccc1 | 18µM* | ? | ? | i | i | ?
Cc1ccc(-c2csc(/C(C#N)=C/Nc3ccc4c(c3)OCCO4)n2)cc1 | 14% | ? | 3.7µM* | i | i | 7%
CCc1ccc(C(C)NC(=O)/C=C/c2ccc(Br)cc2)cc1 (stereo not drawn) | -3% | 18% | -5% | i | ? | -14%
C(=NN=C1c2ccccc2-c2ccccc21)c1c[nH]c2ccccc12 | -10% | 9% | ? | ? | 23µM* | ?
COc1cc(/C=C2\CCCc3c2nc2ccccc2c3C(=O)O)cc(OC)c1O | -1% | 26µM* | -2% | i | i | 8%
CCCCCCNC(=O)Nc1nnc(-c2ccncc2)s1 | . | . | . | ? | i | .
COc1ccc(-c2cc(C(=O)Nc3c(C)nn(Cc4ccccc4)c3C)no2)cc1 | -27%[9.24 µM] | 4% | ? | i | i | 16µM*
Cc1ccccc1CSc1nc(-c2cccc(F)c2)nc2c1Cc1c(CO)cnc(C)c1O2 | . | . | . | i | ? | .
CC(C)c1ccc(/C=C(\c2nc3ccccc3[nH]2)S(=O)(=O)c2ccccc2)cc1 | 5.2µM* | 12µM* | 2.6µM* | ? | 2.6µM* | 3.3µM*
CCCN(CC(=O)Nc1ccc(F)c(F)c1F)C(=O)C1CC(=O)N(Cc2ccccc2)C1 (stereo not drawn) | -12% | -3% | -1% | i | i | -1%
COc1cc(NC(=O)c2cc(-c3cccc(OC)c3)n[nH]2)cc(OC)c1 | . | . | . | i | i | .

Screening results deposited in PubChem BioAssay by National Center for Advancing Translational Sciences (NCATS).
